# Experimental data from the supplement of paper PMC8728848.
# The entries come from a sample that favours the strongest signals as a whole.
# B1: Epa21 (Candida glabrata) (protein)
# chain: MGSSHHHHHHSSGLVPRGSHMASTPNIESHPQGCSPVDTSGIKPGLKMDLYRFPITPPGTGCWSWDWLTVTPDFPRSGYWKWPKIAEVDGVVGPLHLDSGHPTCDPLTSVLPHGFNYLQSITTTNFTMVLHGYFVPKQSGKYTFEFKADDALLLNLGAGNAFSCCDYNNSQYNQGEYLAYAIWSKNNQTATLYLEKGIYYPIRVFYHNRCCGAYMDVVYYFNDSPIPNRDFSGLLFSIPDSDSCDANI
# Key:
# Test in all cases: glycan array binding signal (z-score within array); higher = stronger binding
# Settings in all cases: glycan notation: IUPAC condensed, linker removed
# [1] = target: Fuc(a1-2)Gal(b1-4)Fuc(a1-3)]GlcNAc(b1-2)Man(a1-3)[Fuc(a1-2)Gal(b1-4)[Fuc(a1-3)]GlcNAc(b1-2)Man(a1-6)]Man(b1-4)GlcNAc(b1-4)GlcNAc
# Outline: (§1)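 Glycan array data were curated from 3228 arrays in the Consortium for Functional Glycomics database and kept only where the protein sequence was available. Glycan names were converted to IUPAC-condensed notation, and columns mapping to the same glycan were averaged. The binding signal is a within-array Z-score, averaged across arrays of the same protein sequence at different concentrations or buffers and across linkers. Negative Z-scores can be read as non-binding.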
# [2] = target: Fuc(a1-2)Gal(b1-4)GlcNAc(b1-3)[Fuc(a1-2)Gal(b1-4)GlcNAc(b1-6)]GalNAc
# Outline: as §1
# [3] = target: Fuc(a1-2)Gal6S(b1-3)GlcNAc6S
# Outline: as §1
# [4] = target: Fuc(a1-2)[Gal(a1-3)]Gal(b1-3)GlcNAc(b1-2)Man(a1-3)[Fuc(a1-2)[Gal(a1-3)]Gal(b1-3)GlcNAc(b1-2)Man(a1-6)]Man(b1-4)GlcNAc(b1-4)GlcNAc
# Outline: as §1
# [5] = target: Fuc(a1-2)[Gal(a1-3)]Gal(b1-4)GlcNAc(b1-6)GalNAc
# Outline: as §1
# [6] = target: Fuc(a1-2)[GalNAc(a1-3)]Gal(b1-4)GlcNAc(b1-6)GalNAc
# Outline: as §1
# [7] = target: Fuc(a1-2)[GalNAc(a1-3)]Gal(b1-4)[Fuc(a1-3)]GlcNAc
# Outline: as §1
# [8] = target: Fuc(a1-3)[Gal(b1-4)]GlcNAc(b1-2)Man
# Outline: as §1
# [9] = target: Fuc(a1-3)[Gal(b1-4)]GlcNAc(b1-3)Gal(b1-4)[Fuc(a1-3)]GlcNAc
# Outline: as §1
# Fuc(b1-3)GlcNAc = target: Fuc(b1-3)GlcNAc
# Outline: as §1
# Gal(a1-3)Gal(b1-4)Glc = target: Gal(a1-3)Gal(b1-4)Glc
# Outline: as §1
# [10] = target: Gal(a1-3)Gal(b1-4)GlcNAc(b1-3)GalNAc
# Outline: as §1
# Gal(a1-3)GalNAc = target: Gal(a1-3)GalNAc
# Outline: as §1
# Gal(a1-4)GlcNAc = target: Gal(a1-4)GlcNAc
# Outline: as §1
# [11] = target: Gal(b1-3)GlcNAc(b1-3)Gal(b1-4)GlcNAc
# Outline: as §1
# [12] = target: Gal(b1-3)GlcNAc(b1-3)Gal(b1-4)[Fuc(a1-3)]GlcNAc(b1-6)[Gal(b1-3)GlcNAc(b1-3)]Gal(b1-4)Glc
# Outline: as §1
# [13] = target: Gal(b1-3)GlcNAc(b1-3)GalNAc
# Outline: as §1
# [14] = target: Gal(b1-4)GlcNAc(b1-2)Man(a1-3)[Gal(b1-4)GlcNAc(b1-2)Man(a1-6)][GlcNAc(b1-4)]Man(b1-4)GlcNAc(b1-4)[Fuc(a1-6)]GlcNAc
# Outline: as §1
# [15] = target: Gal(b1-4)GlcNAc(b1-3)Gal(b1-4)GlcNAc(b1-3)Gal(b1-4)GlcNAc(b1-2)Man(a1-3)[Gal(b1-4)GlcNAc(b1-3)Gal(b1-4)GlcNAc(b1-3)Gal(b1-4)GlcNAc(b1-2)Man(a1-6)]Man(b1-4)GlcNAc(b1-4)GlcNAc
# Outline: as §1
# [16] = target: Gal(b1-4)GlcNAc(b1-3)Gal(b1-4)GlcNAc(b1-3)[Gal(b1-4)GlcNAc(b1-3)Gal(b1-4)GlcNAc(b1-6)]GalNAc
# Outline: as §1
# [17] = target: Gal(b1-4)GlcNAc(b1-3)Gal(b1-4)GlcNAc(b1-6)[Gal(b1-3)]GalNAc
# Outline: as §1
# [18] = target: Gal(b1-4)GlcNAc(b1-3)Gal(b1-4)[Fuc(a1-3)]GlcNAc(b1-3)Gal(b1-4)[Fuc(a1-3)]GlcNAc
# Outline: as §1
# [19] = target: Gal(b1-4)GlcNAc(b1-6)GalNAc
# Outline: as §1
# Gal6S(b1-4)Glc6S = target: Gal6S(b1-4)Glc6S
# Outline: as §1
# Gal6S(b1-4)GlcNAc6S = target: Gal6S(b1-4)GlcNAc6S
# Outline: as §1
# [20] = target: GalNAc(b1-4)GlcNAc(b1-2)Man(a1-3)[GalNAc(b1-4)GlcNAc(b1-2)Man(a1-6)]Man(b1-4)GlcNAc(b1-4)GlcNAc
# Outline: as §1
# GlcA(b1-3)GlcNAc = target: GlcA(b1-3)GlcNAc
# Outline: as §1
# [21] = target: GlcNAc(a1-4)Gal(b1-4)GlcNAc
# Outline: as §1
# [22] = target: GlcNAc(b1-2)Gal(b1-3)GalNAc
# Outline: as §1
# [23] = target: GlcNAc(b1-6)Gal(b1-4)GlcNAc
# Outline: as §1
# [24] = target: Man(a1-2)Man(a1-2)Man(a1-6)[Man(a1-3)]Man
# Outline: as §1
# [25] = target: Man(a1-3)[Man(a1-6)]Man(a1-6)[Man(a1-3)]Man
# Outline: as §1
# [26] = target: Neu5Ac(a2-3)Gal(b1-3)GlcNAc(b1-3)Gal(b1-3)GlcNAc
# Outline: as §1
# [27] = target: Neu5Ac(a2-3)Gal(b1-3)GlcNAc(b1-3)Gal(b1-4)GlcNAc
# Outline: as §1
# [28] = target: Neu5Ac(a2-3)Gal(b1-3)[Neu5Ac(a2-6)]GlcNAc(b1-3)[Fuc(a1-3)[Gal(b1-4)]GlcNAc(b1-6)]Gal(b1-4)Glc
# Outline: as §1
# [29] = target: Neu5Ac(a2-3)Gal(b1-4)GlcNAc(b1-2)Man
# Outline: as §1
# [30] = target: Neu5Ac(a2-3)Gal(b1-4)GlcNAc(b1-3)Gal(b1-4)GlcNAc(b1-3)GalNAc
# Outline: as §1
# [31] = target: Neu5Ac(a2-3)Gal(b1-4)GlcNAc(b1-3)[Neu5Ac(a2-3)Gal(b1-4)GlcNAc(b1-6)]GalNAc
# Outline: as §1
# [32] = target: Neu5Ac(a2-3)Gal(b1-4)[Fuc(a1-3)]GlcNAc(b1-3)GalNAc
# Outline: as §1
# [33] = target: Neu5Ac(a2-6)Gal(b1-4)GlcNAc(b1-2)Man
# Outline: as §1
# [34] = target: Neu5Ac(a2-6)Gal(b1-4)GlcNAc(b1-2)Man(a1-3)[Gal(b1-4)GlcNAc(b1-2)Man(a1-6)]Man(b1-4)GlcNAc(b1-4)GlcNAc
# Outline: as §1
# [35] = target: Neu5Ac(a2-6)Gal(b1-4)GlcNAc(b1-3)Gal(b1-4)GlcNAc
# Outline: as §1
# [36] = target: Neu5Ac(a2-6)Gal(b1-4)GlcNAc(b1-3)Gal(b1-4)GlcNAc(b1-2)Man(a1-3)[Neu5Ac(a2-6)Gal(b1-4)GlcNAc(b1-3)Gal(b1-4)GlcNAc(b1-2)Man(a1-6)]GalNAc
# Outline: as §1
# [37] = target: Neu5Ac(a2-6)Gal(b1-4)GlcNAc(b1-3)Gal(b1-4)GlcNAc(b1-3)Gal(b1-4)GlcNAc(b1-2)Man(a1-3)[Neu5Ac(a2-6)Gal(b1-4)GlcNAc(b1-3)Gal(b1-4)GlcNAc(b1-3)Gal(b1-4)GlcNAc(b1-2)Man(a1-6)]GalNAc
# Outline: as §1
# [38] = target: Neu5Ac(a2-6)Gal(b1-4)GlcNAc(b1-3)Gal(b1-4)[Fuc(a1-3)]GlcNAc(b1-3)Gal(b1-4)[Fuc(a1-3)]GlcNAc
# Outline: as §1
# [39] = target: Neu5Ac9Ac(a2-3)Gal(b1-3)GlcNAc
# Outline: as §1
binder,measurement,setting,value
B1,glycan array binding signal (z-score),[1],2.49
same,glycan array binding signal (z-score),[2],-0.296
same,glycan array binding signal (z-score),[3],4.29
same,glycan array binding signal (z-score),[4],-0.507
same,glycan array binding signal (z-score),[5],-0.214
same,glycan array binding signal (z-score),[6],-0.634
same,glycan array binding signal (z-score),[7],-0.093
same,glycan array binding signal (z-score),[8],-0.558
same,glycan array binding signal (z-score),[9],0.064
same,glycan array binding signal (z-score),Fuc(b1-3)GlcNAc,-1.01
same,glycan array binding signal (z-score),Gal(a1-3)Gal(b1-4)Glc,-0.176
same,glycan array binding signal (z-score),[10],1.03
same,glycan array binding signal (z-score),Gal(a1-3)GalNAc,-0.135
same,glycan array binding signal (z-score),Gal(a1-4)GlcNAc,4.26
same,glycan array binding signal (z-score),[11],-0.56
same,glycan array binding signal (z-score),[12],-0.438
same,glycan array binding signal (z-score),[13],-0.317
same,glycan array binding signal (z-score),[14],-0.687
same,glycan array binding signal (z-score),[15],2.55
same,glycan array binding signal (z-score),[16],1.89
same,glycan array binding signal (z-score),[17],2.73
same,glycan array binding signal (z-score),[18],-0.493
same,glycan array binding signal (z-score),[19],-0.047
same,glycan array binding signal (z-score),Gal6S(b1-4)Glc6S,2.89
same,glycan array binding signal (z-score),Gal6S(b1-4)GlcNAc6S,3.19
same,glycan array binding signal (z-score),[20],0.288
same,glycan array binding signal (z-score),GlcA(b1-3)GlcNAc,0.14
same,glycan array binding signal (z-score),[21],-0.35
same,glycan array binding signal (z-score),[22],-0.466
same,glycan array binding signal (z-score),[23],0.013
same,glycan array binding signal (z-score),[24],-0.531
same,glycan array binding signal (z-score),[25],-0.026
same,glycan array binding signal (z-score),[26],-0.487
same,glycan array binding signal (z-score),[27],-0.39
same,glycan array binding signal (z-score),[28],-0.237
same,glycan array binding signal (z-score),[29],2.68
same,glycan array binding signal (z-score),[30],3.03
same,glycan array binding signal (z-score),[31],0.888
same,glycan array binding signal (z-score),[32],1.87
same,glycan array binding signal (z-score),[33],-0.212
same,glycan array binding signal (z-score),[34],-0.438
same,glycan array binding signal (z-score),[35],-0.589
same,glycan array binding signal (z-score),[36],2.55
same,glycan array binding signal (z-score),[37],5.42
same,glycan array binding signal (z-score),[38],-0.189
same,glycan array binding signal (z-score),[39],-0.318
